# Pf growth 96h = Primary qHTS for delayed death inhibitors of the malarial parasite plastid, 96 hour incubation; actives 6.9% (n = 320,000); P. falciparum luciferase reporter growth, 96 h; AID 504834, 2011; Potency, µM (highest dose often 28.7 µM), for the others: at the top dose activity change, negative = inhibition, actives largely listed as inhibitors
#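 Readout is luminescence from an integrated firefly luciferase in P. falciparum. Red cells, 2% hematocrit and 0.05% parasitemia final, were cultured with compound through two parasite generations (96 hours) at 37 C, 5% CO2.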
# HCV inh = qHTS Assay for Inhibitors of Hepatitis C Virus (HCV) | Huh7.5.1 HCVcc-Cre infection, luciferase reporter, 44 h | Potency, µM (doses to about 41.8 µM), inactives show at the highest dose activity change, negative = inhibition, usual class: inhibitors | actives 3.4% (n = 340,000)
#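 1,000 cells/well; 4 h culture; + compound; + HCVcc-Cre (~0.5 moi); 44 h; luciferase substrate, RT 15 min; read 15 sec.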
# Pf growth 48h = Primary qHTS for delayed death inhibitors of the malarial parasite plastid, 48 hour incubation; P. falciparum luciferase growth in erythrocytes, 48 h; Potency, µM (top dose mostly 28.7 µM), without a hit: top-dose activity change, negative = inhibition, usual class: inhibitors; actives 5.9% (n = 310,000); AID 504832, 2011
#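 A one-generation exposure of luciferase-tagged malaria parasites in RPMI 1640/Albumax erythrocyte culture, 37 C and 5% CO2. Inhibition is inferred from decreased luminescence after adding detection reagent.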
# AMA1-RON2 inh = qHTS for Inhibitors of AMA1-RON; Towards Development of Antimalarial Drug Lead: Primary Screen; Plasmodium falciparum AMA1 (3D7) - RON2 peptide interaction; AlphaScreen AMA1-biotinylated RON2 peptide binding; Potency, µM (titrated, usually from 58.2 µM), for the others: at the highest dose activity change, negative = inhibition, usual class: inhibitors; actives 0.2% (n = 360,000);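 also: 0% = vehicle wells and -100% = peptide control; nearly all actives have a fitted effect of over 45% in size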
#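 AMA1 (3D7) with his tag at 25 nM final met compounds first, then biotinylated RON2 peptide at 25 nM; detection used donor plus acceptor beads, 10 µg/mL apiece, read by AlphaScreen after 30 min at room temperature.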
# * marks the source's active call; other numbers are inactive results; u = inconclusive; x = not tested or not shown; [ ] = remark or other dose. The list is not random: actives were taken first. Their share in the collection is about 11%. Calls follow the shape of the dose curve; as a rule, active = well fitted curve in the direction sought with a large enough effect; inconclusive = small, poorly fitted or top-dose-only effect, or another doubt; inactive = no such curve, though single readings can be large; an effect the other way counts as inactive or inconclusive. Unless noted, % is scaled to controls: 0 for no effect and ±100 for the full control effect; potency is read from the fitted curve at half-maximal effect.
SMILES,Pf growth 96h,HCV inh,Pf growth 48h,AMA1-RON2 inh
CCOc1ccc(NC(=S)c2ccncc2)cc1,9.28µM*,u,33.3%,0.6%
COc1ccccc1/C=C/C=N\N1CCN(Cc2ccccc2Cl)CC1,18.7%,u,u,20µM*
CCOC(=O)C1CCCN(CCC(=O)Nc2cc(C)ccc2C)C1 (stereo unspecified),6.57µM*,7.6%,-4.0%,15.2%
Cc1csc(SCC(=O)Nc2ccc3[nH]c(=O)[nH]c3c2)n1,x,1.0%,x,-1.0%
CN1CCN(CCCNC(=O)c2ccc(CSCc3cccc(Cl)c3)o2)CC1,-5.8%,-27.5%,-0.2%,-5.6%
CCCC(C)NC(=O)COc1ccc(Sc2ccc(OCC(=O)NC(C)CCC)cc2)cc1 (stereo unspecified),u,u,7.38µM*,-18.8%
COc1ccc(CN2C(=O)C(CC(C)C)Nc3ncnc(N4CCN(c5ccccc5)CC4)c32)cc1 (stereo unspecified),11.7µM*,u,2.62µM*,-18.7%
O=C(c1cc(-c2ccco2)on1)N1CCN(C(c2ccccc2)c2ccccc2)CC1,24.7%,2.51µM*,11.7µM*,12.3%
Cc1ccc(C)c(NC(=S)N/N=C2/CCCCc3ccccc32)c1,4.15µM*,u,8.28µM*,28.1%[2.32 µM]
Cc1cc(C)c(C(=O)/C=C/c2cccc3ccccc23)c(=O)[nH]1,u,11.2µM*,u,-8.8%
C=CCN1C(=O)C2(NC(=O)c3ccccc3N2)c2ccccc21 (stereo unspecified),-15.8%,-12.4%,4.7%,16.0%
COCCN(Cc1ccc(C)cc1)C(=O)[C@H]1O[C@@H](n2cnc3c(N)ncnc32)[C@H](O)[C@@H]1O,x,x,x,-0.3%
Cc1cnc(C(=O)OC(C(=O)Nc2cc(C(F)(F)F)ccc2Cl)c2ccccc2)cn1 (stereo unspecified),10.4µM*,4.4%,14.7µM*,15.1%
Cc1cc(N/N=C/c2ccccc2)nc(NCc2ccccc2)n1,1.47µM*,6.31µM*,2.33µM*,-10.6%
CCC(C)NC(=O)CSc1nc2cc3c(cc2c(=O)n1Cc1ccco1)OCO3 (stereo unspecified),u,-3.9%,-8.1%,7.0%
S=C(N/N=C1\CCc2ccccc21)NC1CCCCC1,-49.6%,8.91µM*,u,33.0%
COc1ccc(CCNc2nc(-c3sc(C)nc3C)cs2)cc1OC,u,12.6µM*,x,u
Cc1cccc(C(=O)Nc2nnc(S(=O)(=O)N3CCC(C)CC3)s2)c1,u,8.6%,12.0%,13.6%
O=C(Nc1ccccc1N1CCCCC1)C1CCN(S(=O)(=O)c2ccccc2C(F)(F)F)CC1,u,u,9.28µM*,u
CN1C2CCC1CC(OC(=O)c1cc(Cl)cc(Cl)c1)C2 (stereo unspecified),11.6%,14.1µM*,u,10.1%
Cc1sc2ncnc(N3CCC(C(=O)NNC(=O)COc4ccccc4F)CC3)c2c1C,u,u,u,71.8%
COc1ccc(Cl)cc1NC(=O)COC(=O)C1COc2ccccc2O1 (stereo unspecified),-23.2%,10.8%,0.0%,-8.7%
O=C(NCO)c1cccnc1,x,-10.1%,x,-5.1%
N#CCCn1cc(/C=N/O)c(-c2ccccc2)n1,-21.2%,10.4%,x,12.8%
O=S(=O)(c1ccc(SCCO)nc1)N1CCCC1,-22.2%,13.9%,-1.5%,0.7%
SMILES,Pf growth 96h,HCV inh,Pf growth 48h,AMA1-RON2 inh
O=C(CNC(=O)c1ccco1)NNC(=O)c1cccc(Cl)c1,x,3.7%,x,37.1%
COc1ccccc1NC(=O)CCc1nnc2ccc(N3CCN(C)CC3)nn12,u,3.1%,12.2%,-1.1%
CCn1c2ccc(F)cc2c2nnc(SCCN3CCCCC3)nc21,u,14.1µM*,u,2.9%
O=C(Cn1cnc2c(nnn2Cc2ccccc2F)c1=O)NCC1CCCO1 (stereo unspecified),7.7%,-6.4%,4.1%,8.1%
CCOC(=O)c1sc(=S)n(-c2ccc(F)c(F)c2)c1N,u,-2.6%,5.2%,-10.9%
O=C(NCc1ccccc1)C1=C[C@H](c2ccc(Br)cc2)C[C@H](OCc2ccc(CO)cc2)O1,1.65µM*,-6.4%,u,-6.6%
CN(C(=O)c1cc(-c2ccc3c(c2)OCO3)on1)c1ccccc1,-13.9%,-28.7%,82.0%,0.6%
C1CCC(Nc2nnnn2C2CCCCC2)CC1,6.3%,0.4%,21.3%,1.0%

# Bioassay records deposited in PubChem by National Center for Advancing Translational Sciences (NCATS).
